Reference: paper PMC5540273 (PLoS ONE, 2017)

Test system: MARK3
Settings: concentration: 1 μM,replicates: in singlicate; n = 1
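Further: KINOMEscan kinase panel screen.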

SMILES | %Inh [%]
CC(=O)Nc1ccc(-c2cc3ncnc(SCC(=O)O)c3s2)cc1 | 0
Cn1ccc2ncnc(Oc3ccc(NC(=O)Nc4cc(C(C)(C)C)on4)c(Cl)c3)c21 | 0
O=C(Nc1cccc(Oc2ccc3nccn3n2)c1)Nc1cccc(C(F)(F)F)c1 | 0
COC(=O)c1cccc(NC(=O)NC2CCN(c3ccnc(NCc4ccc(F)cc4)n3)CC2)c1 [GSK1379860] | 0
CN(c1cccc(CNc2nc(Nc3ccc4c(c3)CC(=O)N4)ncc2C(F)(F)F)c1)S(C)(=O)=O | 66
Cn1ccc2ncnc(Oc3ccc(NC(=O)Nc4cccc(C(F)(F)F)c4)c(Cl)c3)c21 | 0
C[C@@H](Oc1cc(-n2cnc3cc(-c4cnn(C)c4)ccc32)sc1C(N)=O)c1ccccc1Cl [GSK580432] | 82
COC(=O)Nc1nc2cc(Oc3ccc(NC(=O)Nc4cc(C(F)(F)F)ccc4Cl)cc3)ccc2[nH]1.Cl [GW697465] | 0
O=c1[nH]cc(-c2ccc(O)cc2)c2sc(-c3ccncc3)cc12 [GSK1033723] | 0
C[C@@H]1CCN(C(=O)N2CCCC2)C[C@@H]1N(C)c1ncnc2[nH]ccc12 | 46
COc1ccc(Nc2nccc(N3CCC(NC(=O)c4cccc(C#N)c4)C3)n2)cc1 (stereo not drawn) [GSK1379730] | 0
CN(c1ccccc1CNc1nc(Nc2ccc3c(c2)CC(=O)N3)ncc1C(F)(F)F)S(C)(=O)=O | 80
